Reference: PubChem BioAssay
For some of these results: Measured potencies and affinities stand elsewhere. The source made the active and inactive calls. Unless noted, no rule for the calls is given here.

Columns and labels:
[1] = antimalarial activity against Dd2 strain (AID 2302;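 active = growth inhibition above 50% at the single 2 µM test dose, taken to imply half-maximal potency below 2 µM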;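 also: 0% = DMSO untreated growth and 100% = chloroquine plus artemisinin killed control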); settings: P. falciparum Dd2 in RBCs, LDH growth readout, 72 h; at 2 µM; active compounds read high
[2] = target: L-lactate dehydrogenase (Plasmodium falciparum (isolate CDC / Honduras)) (UniProt Q27743); assay: PfLDH activity inhibition – cell lysate, 3D7 strain, counter-screen for P. falciparum growth inhibition project (AID 2304);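 also: 0% = vehicle and 100% = reference inhibitor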; settings: P. falciparum 3D7 crude extract, LDH APAD/NBT absorbance; at 2 µM; active compounds read high
[3] = inhibition of 3D7 malaria parasite growth – strain 3D7 (AID 2306);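 also: 0% = DMSO wells and 100% = chloroquine plus artemisinin control wells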; settings: P. falciparum 3D7 erythrocytic growth, LDH absorbance, 72 h; at 2 µM; active compounds read high
[4] = target: Calcium-dependent protein kinase 1 (Plasmodium falciparum (isolate 3D7)) (UniProt P62344); assay: PfCDPK1 kinase inhibitors, biochemical, TCAMS library (AID 1159585; cut-off not given, nearly all actives have IC50 up to about 0.98 µM;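 also: inhibitors leave more ATP so luminescence rises with inhibition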); settings: recombinant PfCDPK1, Kinase-Glo ATP depletion luminescence
[5] = target: Plasmodium falciparum protein kinase 6 (PK6, PF3D7_1337100) (UniProt Q8IDW1); assay: PfPK6 kinase inhibitors, biochemical, TCAMS library (AID 1159586); settings: recombinant PfPK6, Kinase-Glo ATP depletion luminescence
[6] = target: Protein kinase 7 (PK7), Plasmodium falciparum 3D7 (PF3D7_0213400) (UniProt Q7YTF7); assay: inhibition of Plasmodium PK7 catalytic activity – biochemical, TCAMS antimalarial set, Kinase-Glo luminescence (AID 1159587); settings: recombinant PfPK7, Kinase-Glo ATP depletion luminescence
[7] = target: Calcium-dependent protein kinase 4 (Plasmodium falciparum (isolate 3D7)) (UniProt Q8IBS5); assay: PfCDPK4 kinase inhibitors, biochemical, TCAMS library (AID 1159588; cut-off not given, nearly all actives have IC50 up to about 0.91 µM); settings: recombinant PfCDPK4, Kinase-Glo ATP depletion luminescence
Chain of Calcium-dependent protein kinase 4 (Plasmodium falciparum (isolate 3D7)) (Q8IBS5 whole entry, looked up): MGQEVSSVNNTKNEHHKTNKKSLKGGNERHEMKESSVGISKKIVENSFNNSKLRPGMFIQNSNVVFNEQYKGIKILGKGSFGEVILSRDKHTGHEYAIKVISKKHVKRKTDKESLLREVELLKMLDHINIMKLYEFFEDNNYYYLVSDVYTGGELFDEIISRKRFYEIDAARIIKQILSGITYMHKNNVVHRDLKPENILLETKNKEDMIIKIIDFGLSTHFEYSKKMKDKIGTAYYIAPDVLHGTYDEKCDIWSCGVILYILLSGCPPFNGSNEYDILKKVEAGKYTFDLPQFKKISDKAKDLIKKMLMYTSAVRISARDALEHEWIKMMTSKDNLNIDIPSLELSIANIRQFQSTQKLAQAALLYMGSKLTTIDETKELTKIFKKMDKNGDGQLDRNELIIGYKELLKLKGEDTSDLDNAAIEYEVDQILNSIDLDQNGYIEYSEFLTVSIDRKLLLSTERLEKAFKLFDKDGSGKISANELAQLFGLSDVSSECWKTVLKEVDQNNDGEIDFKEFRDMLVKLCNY

Chain of Calcium-dependent protein kinase 1 (Plasmodium falciparum (isolate 3D7)) (P62344 whole entry, looked up): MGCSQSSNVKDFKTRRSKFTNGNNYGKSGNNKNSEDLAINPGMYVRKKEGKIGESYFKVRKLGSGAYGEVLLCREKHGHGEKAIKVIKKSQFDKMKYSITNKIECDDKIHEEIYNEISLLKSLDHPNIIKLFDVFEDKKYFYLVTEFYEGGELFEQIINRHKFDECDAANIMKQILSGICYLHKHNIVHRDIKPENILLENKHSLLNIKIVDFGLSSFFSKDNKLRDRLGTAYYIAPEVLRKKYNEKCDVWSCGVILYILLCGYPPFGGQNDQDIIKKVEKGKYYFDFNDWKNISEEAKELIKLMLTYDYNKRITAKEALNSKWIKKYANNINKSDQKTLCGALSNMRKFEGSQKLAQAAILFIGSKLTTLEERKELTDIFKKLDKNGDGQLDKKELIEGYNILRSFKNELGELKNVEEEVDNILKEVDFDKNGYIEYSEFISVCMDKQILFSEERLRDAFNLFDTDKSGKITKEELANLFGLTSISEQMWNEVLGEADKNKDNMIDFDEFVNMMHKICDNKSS
Chain of Plasmodium falciparum protein kinase 6 (PK6, PF3D7_1337100) (Q8IDW1 1-305): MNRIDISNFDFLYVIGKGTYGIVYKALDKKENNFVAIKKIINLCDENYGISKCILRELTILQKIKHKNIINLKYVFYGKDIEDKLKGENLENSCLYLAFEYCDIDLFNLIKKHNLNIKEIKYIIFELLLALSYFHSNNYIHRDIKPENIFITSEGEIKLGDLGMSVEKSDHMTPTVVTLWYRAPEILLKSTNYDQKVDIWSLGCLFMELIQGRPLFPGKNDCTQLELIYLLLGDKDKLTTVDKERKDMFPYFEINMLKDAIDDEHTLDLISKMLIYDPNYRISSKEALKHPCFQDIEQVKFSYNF
Chain of L-lactate dehydrogenase (Plasmodium falciparum (isolate CDC / Honduras)) (Q27743 whole entry, looked up): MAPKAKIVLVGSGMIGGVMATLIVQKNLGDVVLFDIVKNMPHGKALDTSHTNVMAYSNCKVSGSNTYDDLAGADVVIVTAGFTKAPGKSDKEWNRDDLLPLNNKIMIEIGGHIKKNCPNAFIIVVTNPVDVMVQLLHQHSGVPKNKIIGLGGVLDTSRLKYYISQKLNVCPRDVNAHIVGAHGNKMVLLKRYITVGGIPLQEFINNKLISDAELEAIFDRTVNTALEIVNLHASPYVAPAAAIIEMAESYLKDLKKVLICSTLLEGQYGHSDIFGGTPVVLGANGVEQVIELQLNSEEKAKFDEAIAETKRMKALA
Chain of Protein kinase 7 (PK7), Plasmodium falciparum 3D7 (PF3D7_0213400) (Q7YTF7 1-343): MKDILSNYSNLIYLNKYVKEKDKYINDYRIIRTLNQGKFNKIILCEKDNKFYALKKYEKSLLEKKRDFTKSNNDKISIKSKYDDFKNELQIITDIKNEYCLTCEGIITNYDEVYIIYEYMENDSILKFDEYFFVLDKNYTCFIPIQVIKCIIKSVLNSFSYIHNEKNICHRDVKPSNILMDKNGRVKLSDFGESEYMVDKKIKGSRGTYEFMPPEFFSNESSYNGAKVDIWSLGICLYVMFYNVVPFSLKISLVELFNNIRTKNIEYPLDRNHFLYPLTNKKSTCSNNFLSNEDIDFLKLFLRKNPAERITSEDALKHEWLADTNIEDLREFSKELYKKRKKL

CN(C)S(=O)(=O)n1ccc2c3c(N)nc(N)nc3ccc21
inactive: growth inhibition [1] -3% | inhibition [2] -4% | outcome [4] | outcome [5] | outcome [6] | outcome [7]
active: growth inhibition [3] 94%

CCN(CC)CCCC(C)Nc1ccnc2cc(C#N)ccc12 (centres undefined)
active: growth inhibition [1] 80% | growth inhibition [3] 100%
inactive: inhibition [2] -1% | outcome [4] | outcome [5] | outcome [6] | outcome [7]

CCCCCCOc1ccc2ccccc2c1CNCCCCCCNCc1c(OCCCCCC)ccc2ccccc12
inactive: inhibition [2] 6% | outcome [4] | outcome [5] | outcome [6] | outcome [7]
active: growth inhibition [1] 55% | growth inhibition [3] 85%

CCOc1ccc(CNCCCCCCNCc2ccc(OCC)c3ccccc23)c2ccccc12
inactive: inhibition [2] -4% | outcome [4] | outcome [5] | outcome [6] | outcome [7]
active: growth inhibition [1] 75% | growth inhibition [3] 101%

Cc1ccc2ccncc2c1N
inactive: growth inhibition [1] 4% | inhibition [2] -6% | outcome [4] | outcome [5] | outcome [6] | outcome [7]
active: growth inhibition [3] 96%

Cc1[nH]c(C)c(-c2ccc(S(=O)(=O)c3ccc(Cl)cc3)cc2)c(=O)c1Br
active: growth inhibition [1] 97% | growth inhibition [3] 97%
inactive: inhibition [2] 5% | outcome [4] | outcome [5] | outcome [6] | outcome [7]

Nc1ncc(-c2ccc(S(=O)(=O)Nc3ccc(C(=O)N[C@@H](CCC(=O)O)C(=O)O)cc3)cc2)c(=O)[nH]1
inactive: growth inhibition [1] 0% | inhibition [2] -3% | outcome [4] | outcome [5] | outcome [6] | outcome [7]
active: growth inhibition [3] 99%

CCN(C)C(=O)n1ncc2c3c(N)nc(N)nc3ccc21
active: growth inhibition [3] 95%
inactive: growth inhibition [1] 0% | inhibition [2] 6% | outcome [4] | outcome [5] | outcome [6] | outcome [7]

CCN(CC)CCNc1cc(C)nc(/N=C(\N)Nc2ccc(Cl)cc2)n1
active: growth inhibition [3] 101%
inactive: growth inhibition [1] 0% | inhibition [2] 3% | outcome [4] | outcome [5] | outcome [6] | outcome [7]

NC(N)=NC(=O)Nc1cc(Br)c(Cl)c(C(F)(F)F)c1
inactive: inhibition [2] 0% | outcome [4] | outcome [5] | outcome [6] | outcome [7]
active: growth inhibition [1] 91% | growth inhibition [3] 101%

COc1cc(Cc2cnc(N)nc2N)cc(OCCCCCCN)c1OC
active: growth inhibition [3] 96%
inactive: growth inhibition [1] -4% | inhibition [2] -6% | outcome [4] | outcome [5] | outcome [6] | outcome [7]

FC(F)(F)c1ccc2c(NCCCNc3ccnc4cc(C(F)(F)F)ccc34)ccnc2c1
inactive: inhibition [2] 3% | outcome [4] | outcome [5] | outcome [6] | outcome [7]
active: growth inhibition [1] 101% | growth inhibition [3] 100%

Cc1[nH]c(C)c(-c2ccc(Oc3ccc(F)cc3)cc2)c(=O)c1Br
active: growth inhibition [1] 98% | growth inhibition [3] 100%
inactive: inhibition [2] -1% | outcome [4] | outcome [5] | outcome [6] | outcome [7]

Cc1[nH]c(C)c(-c2ccc(Oc3ccc(Cl)c(Cl)c3)cc2)c(=O)c1Br
active: growth inhibition [1] 96% | growth inhibition [3] 97%
inactive: inhibition [2] -1% | outcome [4] | outcome [5] | outcome [6] | outcome [7]

Oc1cc2ccccc2cc1CNC1CCCCC1
inactive: inhibition [2] -9% | outcome [4] | outcome [5] | outcome [6] | outcome [7]
active: growth inhibition [1] 89% | growth inhibition [3] 98%

Oc1ccc2c(CNC3CCCCC3)c(O)ccc2c1CNC1CCCCC1
active: growth inhibition [1] 101% | growth inhibition [3] 101%
inactive: inhibition [2] -4% | outcome [4] | outcome [5] | outcome [6] | outcome [7]

Cc1[nH]c(C)c(-c2ccc(Oc3ccc(Cl)cc3)cc2)c(=O)c1C
inactive: inhibition [2] -8% | outcome [4] | outcome [5] | outcome [6] | outcome [7]
active: growth inhibition [1] 95% | growth inhibition [3] 96%

CC(C)(C)c1ccc(-c2nnc(N)nc2N)cc1
inactive: growth inhibition [1] -4% | inhibition [2] -4% | outcome [4] | outcome [5] | outcome [6] | outcome [7]
active: growth inhibition [3] 92%

Cc1ccccc1OCCCc1c(C)nc(N)nc1N
active: growth inhibition [3] 97%
inactive: growth inhibition [1] 1% | inhibition [2] -3% | outcome [4] | outcome [5] | outcome [6] | outcome [7]

Clc1ccc(CNCCCCCCCNCc2ccc(Cl)c(Cl)c2)cc1Cl
inactive: growth inhibition [1] 49% | inhibition [2] -7% | outcome [4] | outcome [5] | outcome [6] | outcome [7]
active: growth inhibition [3] 99%

CCN(Cc1cccc2ccccc12)c1ccc2nc(N)nc(N)c2c1
active: growth inhibition [1] 100% | growth inhibition [3] 100%
inactive: inhibition [2] 3% | outcome [4] | outcome [5] | outcome [6] | outcome [7]

Nc1nc(N)c2c3c(ccc2n1)NCCC3
inactive: growth inhibition [1] -10% | inhibition [2] -3% | outcome [4] | outcome [5] | outcome [6] | outcome [7]
active: growth inhibition [3] 97%

Cc1[nH]c(C)c(-c2ccc(Oc3ccc(Cl)c(Cl)c3)cc2)c(=O)c1Cl
active: growth inhibition [1] 97% | growth inhibition [3] 100%
inactive: inhibition [2] -1% | outcome [4] | outcome [5] | outcome [6] | outcome [7]

C=CCOc1ccc(Cc2cnc(N)nc2N)cc1CCC
inactive: growth inhibition [1] -1% | inhibition [2] -1% | outcome [4] | outcome [5] | outcome [6] | outcome [7]
active: growth inhibition [3] 93%

CCc1cccc(-c2cc(=N)n(C)c3nc(N)[nH]c(=O)c23)c1
inactive: growth inhibition [1] 28% | inhibition [2] 3% | outcome [4] | outcome [5] | outcome [6] | outcome [7]
active: growth inhibition [3] 85%

CC(CN=C(N)c1cccc(C(N)=NCC(C)Oc2cccc(C3CCCCC3)c2)n1)Oc1cccc(C2CCCCC2)c1 (centres undefined)
active: growth inhibition [3] 90%
inactive: growth inhibition [1] 31% | inhibition [2] 2% | outcome [4] | outcome [5] | outcome [6] | outcome [7]

Nc1ncc(-c2ccc(Br)cc2)c(N)n1
inactive: growth inhibition [1] 0% | inhibition [2] 0% | outcome [4] | outcome [5] | outcome [6] | outcome [7]
active: growth inhibition [3] 89%

COc1cc(Cc2cnc(N)nc2N)cc(OCCCCC#N)c1OC
active: growth inhibition [3] 86%
inactive: growth inhibition [1] -1% | inhibition [2] 8% | outcome [4] | outcome [5] | outcome [6] | outcome [7]

Cc1nc(NCc2ccccc2)cc(Nc2cc(NCc3ccccc3)nc(C)n2)n1
inactive: growth inhibition [1] 32% | inhibition [2] 8% | outcome [4] | outcome [5] | outcome [6] | outcome [7]
active: growth inhibition [3] 90%

COc1cc(CCNC(=O)Cc2ccc3ccccc3c2)ccc1OCc1ccccc1
inactive: inhibition [2] 2% | outcome [4] | outcome [5] | outcome [6] | outcome [7]
active: growth inhibition [1] 61% | growth inhibition [3] 93%

COc1ccccc1-c1nc2c(ccc3nc(N)nc(N)c32)[nH]1
inactive: inhibition [2] 2% | outcome [4] | outcome [5] | outcome [6] | outcome [7]
active: growth inhibition [1] 93% | growth inhibition [3] 101%

Cc1cc(=O)c(-c2ccc(OCc3ccc(Cl)cc3)cc2)c(C)[nH]1
active: growth inhibition [1] 76% | growth inhibition [3] 93%
inactive: inhibition [2] -1% | outcome [4] | outcome [5] | outcome [6] | outcome [7]

Nc1nc(N)c2c(Oc3ccc(Cl)c(Cl)c3)cccc2n1
inactive: growth inhibition [1] 22% | inhibition [2] -5% | outcome [4] | outcome [5] | outcome [6] | outcome [7]
active: growth inhibition [3] 95%

Cc1[nH]c(C)c(-c2ccc(-c3ccc(F)cc3)cc2)c(=O)c1Cl
active: growth inhibition [1] 96% | growth inhibition [3] 96%
inactive: inhibition [2] -2% | outcome [4] | outcome [5] | outcome [6] | outcome [7]

CC(C)(C)OC(=O)N[C@@H](CS(=O)(=O)CCN=C(N)COCc1ccccc1)C(=O)OC(C)(C)C
inactive: inhibition [2] 4% | outcome [4] | outcome [5] | outcome [6] | outcome [7]
active: growth inhibition [1] 76% | growth inhibition [3] 88%

CC(C)n1c(C(C)(C)C)cc2c3c(N)nc(N)nc3ccc21
inactive: inhibition [2] -3% | outcome [4] | outcome [5] | outcome [6] | outcome [7]
active: growth inhibition [1] 99% | growth inhibition [3] 100%

CCCOc1cc2c(cc1OCCC)C(C=Cc1ccc(Cl)cc1Cl)=NC(C)C2 (centres undefined)
active: growth inhibition [1] 75% | growth inhibition [3] 90%
inactive: inhibition [2] -5% | outcome [4] | outcome [5] | outcome [6] | outcome [7]
